Records with an inconclusive call do not appear. A number with no mark means an inactive call. Calls come from the whole dose curve; as a rule, active = well fitted inhibition curve with a large enough effect; inconclusive = small, poorly fitted or top-dose-only effect; inactive = flat fitted curve, though single readings scatter.
% is set by controls: 0 for no effect and ±100 for the full control effect.

The nature of the first experiment: Drug repurposing screens with cells derived from glioblastoma tumor samples (AID 1345199). Note: nearly all actives have a fitted effect of over 40% in size. As to conditions: GBM patient neurospheres viability, ATP luminescence, 48 h; at 21.2 µM (top of the series); tumour line B. The method, boiled down:
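Primary testing used CD133+ neurospheres from four GBM patients, seven concentrations, 48 h exposure and ATP-based viability; confirmation added three slower-growing patient lines.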
In the case of `CCCCC/C=C\CCC(=O)N[C@H]1[C@H](Oc2c3cc4cc2Oc2ccc(cc2Cl)[C@@H](O[C@@H]2O[C@H](CO)[C@@H](O)[C@H](O)[C@H]2NC(C)=O)[C@@H]2NC(=O)[C@H](NC(=O)[C@@H]4NC(=O)[C@H]4NC(=O)[C@@H](Cc5ccc(c(Cl)c5)O3)NC(=O)[C@H](N)c3ccc(O)c(c3)Oc3cc(O)cc4c3)c3ccc(O)c(c3)-c3c(O[C@H]4O[C@H](CO)[C@@H](O)[C@H](O)[C@@H]4O)cc(O)cc3[C@@H](C(=O)O)NC2=O)O[C@H](CO)[C@@H](O)[C@@H]1O`, the activity, negative = cell killing was -7.38%. Same read-out and setting: then `CC1CCCC(C)N1NC(=O)c1ccc(Cl)c(S(N)(=O)=O)c1` (configuration not stated), with -10.8%. On to `COC1[C@@H](O[C@@H]2O[C@H](C)[C@@H](O[C@H]3C[C@@](C)(O)[C@H](OC(=O)CC(C)C)[C@H](C)O3)[C@H](N(C)C)[C@H]2O)[C@@H](CC=O)C[C@@H](C)[C@@H](O)/C=C/C=C/C[C@@H](C)OC(=O)C[C@H]1OC(C)=O` (some centres not stated), for which the activity, negative = cell killing is -12.1%. With `COc1c(O[C@@H]2O[C@H](CO)[C@@H](O)[C@H](O)[C@H]2O)cc2c(c1OC)-c1ccc(SC)c(=O)cc1[C@@H](NC(C)=O)CC2`, the activity, negative = cell killing was -28.7%. Regarding `NC(=O)c1cc[n+](CC2=C(C(=O)O)N3C(=O)[C@@H](NC(=O)C(c4ccccc4)S(=O)(=O)[O-])[C@H]3SC2)cc1` (some centres not stated), the activity, negative = cell killing was -0.0366%.

Consider `CN[C@@H]1[C@@H](O)[C@@H](O[C@@H]2[C@@H](O)[C@H](OC3OC(CN)=CCC3N)[C@@H](N)C[C@H]2N)OC[C@]1(C)O` (some centres not stated), for which the activity, negative = cell killing was -6.65%. With `CCSc1ccc2c(c1)N(CCCN1CCN(C)CC1)c1ccccc1S2`, the activity, negative = cell killing is -0.856%.

The experiment is the same for the next values; noted with them: GBM patient neurospheres viability, ATP luminescence, 48 h; at 21.2 µM (top of the series); tumour line D.
For `CCCCC/C=C\CCC(=O)N[C@H]1[C@H](Oc2c3cc4cc2Oc2ccc(cc2Cl)[C@@H](O[C@@H]2O[C@H](CO)[C@@H](O)[C@H](O)[C@H]2NC(C)=O)[C@@H]2NC(=O)[C@H](NC(=O)[C@@H]4NC(=O)[C@H]4NC(=O)[C@@H](Cc5ccc(c(Cl)c5)O3)NC(=O)[C@H](N)c3ccc(O)c(c3)Oc3cc(O)cc4c3)c3ccc(O)c(c3)-c3c(O[C@H]4O[C@H](CO)[C@@H](O)[C@H](O)[C@@H]4O)cc(O)cc3[C@@H](C(=O)O)NC2=O)O[C@H](CO)[C@@H](O)[C@@H]1O`, the activity, negative = cell killing is -14.2%. With `CC1CCCC(C)N1NC(=O)c1ccc(Cl)c(S(N)(=O)=O)c1` (configuration not stated), the activity, negative = cell killing was -17.6%. Still for that read-out and setting: then `COC1[C@@H](O[C@@H]2O[C@H](C)[C@@H](O[C@H]3C[C@@](C)(O)[C@H](OC(=O)CC(C)C)[C@H](C)O3)[C@H](N(C)C)[C@H]2O)[C@@H](CC=O)C[C@@H](C)[C@@H](O)/C=C/C=C/C[C@@H](C)OC(=O)C[C@H]1OC(C)=O` (some centres not stated), with -12.4%; and `COc1c(O[C@@H]2O[C@H](CO)[C@@H](O)[C@H](O)[C@H]2O)cc2c(c1OC)-c1ccc(SC)c(=O)cc1[C@@H](NC(C)=O)CC2`, with -5.86%.

As to `NC(=O)c1cc[n+](CC2=C(C(=O)O)N3C(=O)[C@@H](NC(=O)C(c4ccccc4)S(=O)(=O)[O-])[C@H]3SC2)cc1` (some centres not stated), the activity, negative = cell killing is -7.97%.

(Values after PubChem BioAssay (NCATS).)
